Measurements published in PubChem BioAssay (NCI).
Compounds without any hit were thinned out: in the full panel of roughly 83,000, 20% have a hit.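 The test compound was applied at a single concentration to cells in 96-well plates for 48 hours, and percent growth was recorded.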 A number with no mark means an inactive call. Activity calls are given as the source filed them. How the source made its calls: active means growth percent below 10; inactive means the rest.

Experiments:
Assay in all cases: NCI-60 one-dose screen, 48 h (100 = growth as untreated, 0 = no growth, -100 = all killed)
[1] = test system: NCI-H23 lung; settings: 10 µM unless noted
[2] = test system: NCI-H226 lung; settings: 10 µM unless noted
[3] = test system: NCI-H322M lung; settings: 10 µM unless noted
[4] = test system: NCI-H460 lung; settings: 10 µM unless noted
[5] = test system: HOP-92 NSCLC; settings: 10 µM
[6] = test system: NCI-H522 lung; settings: 10 µM
[7] = test system: A549/ATCC NSCLC; settings: 10 µM unless noted
[8] = test system: 786-0 renal; settings: 10 µM unless noted
[9] = test system: COLO 205 colon; settings: 10 µM unless noted

| Structure (SMILES) | growth [1] | growth [2] | growth [3] | growth [4] | growth [5] | growth [6] | growth [7] | growth [8] | growth [9] |
| --- | --- | --- | --- | --- | --- | --- | --- | --- | --- |
| COC(=O)c1ccc2[nH]c(O)c(C(=Nc3ccc(N(C)C(=O)CN4CCN(C)CC4)cc3)c3ccc4c(c3)OCO4)c2c1 | 5.66% (active) | 23.3% | 21% | 8.35% (active) | 36.9% | 2.17% (active) | 5.98% (active) | 14.4% | -54.4% (active) |
| O=C(/C=C\c1ccccc1Cl)c1ccccc1 | 91.9% | 86.2% | 104% | 95.4% | 112% | 100% |  | 93.9% | 120% |
| CCCCn1c(Cc2ccc(OC)cc2)nc2cc(OC)c(OC)cc2c1=O | 62.1% | 68.1% | 101% | 99.2% | 61.9% | 87% | 19.7% |  | 107% |
| Cc1nc2c(nnn2-c2ccccc2)c2nc(-c3ccc(Cl)cc3)oc(=O)c12 | 116% | 92.8% | 103% | 115% | 117% | 99.7% | 111% | 105% | 120% |
| Cn1cnc2nc[nH]c2c1=S | 98.7% | 98.2% | 101% | 108% | 75.2% | 86.5% |  | 101% | 116% |
| O=C1OC(c2ccc(-c3ccccc3)cc2)=C/C1=C/c1c2ccccc2cc2ccccc12 | 99.4% | 78.5% | 113% | 94.5% | 79.2% | 109% | 25.8% |  | 101% |
| C=CCSc1nnc(COc2ccc3c(C)c(Cc4ccccc4)c(=O)oc3c2C)o1 | 102% | 95% | 99.2% | 103% | 100% | 81.8% | 101% | 102% | 117% |
| CCS(=O)(=O)N[C@@H]1O[C@H](COC(C)=O)C(OC(C)=O)[C@H](OC(C)=O)C1OC(C)=O (stereo not given in full) | 102% | 109% | 115% |  | 95.4% | 83.7% | 88.7% | 104% | 113% |
| COc1ccc2cnc(N)c(C#Cc3cc(C(=O)Nc4ccc(CN5CCN(C)CC5)c(C(F)(F)F)c4)cnc3C)c2c1 | 52.3% | 26.8% | 70.3% |  | 20.1% | 69.7% | 61.5% | -50.3% (active) |  |
| CC(=O)Oc1cc2ccccc2cc1C(C)C | 107% | 101% | 115% | 99% |  |  |  | 101% | 112% |
| COC(=O)/C=C1/CCCCC1(C)C(=O)OC (stereo not given) | 109% | 102% | 105% | 107% |  |  | 101% | 96.4% | 120% |
| CCCCCCCCC(=O)Nc1ccc(O)cc1 | 92.3% | 104% | 88.1% | 105% |  |  |  | 95.9% |  |
| CCCCCCCCCCC(C[N+](C)(C)C/C=C/c1ccccc1)C(O)c1ccccc1 (stereo not given) | 7.14% (active) | 29% | 46.7% | 5.75% (active) |  |  | 54.5% | -5.14% (active) | -89.2% (active) |
| Oc1ccc(Br)cc1/C=N/NC(=S)NC12CC3CC(CC(C3)C1)C2 | 1.36% (active) | 31.5% | 36.5% | 2.18% (active) |  |  | 8.34% (active) | 54.8% | 68% |
| COC(=O)C(N)CC(C)C (stereo not given) | 107% | 97.1% | 106% | 108% |  |  | 103% | 96.7% | 114% |
| Nc1nc2cc(O)ccc2n2cc3c(F)cccc3c12 | 40.9% | 54.8% | 32.5% | 2.35% (active) |  |  | 22.6% | 27.6% | 55.1% |
| CCOc1ccc(N(C)c2ccc(/C=C/C3=[N+](C)c4ccccc4C3(C)C)cc2)cc1 | 4.67% (active) | 54.2% | 57% | -50% (active) |  |  | 9.51% (active) | 2.71% (active) | -77% (active) |
| CCCNC(=O)Oc1ccc(/C(=C(/C)Cc2ccc(OC)cc2)c2ccc(OCCN3CCCCC3)cc2)cc1 | 90.8% | 95.1% | 81.5% |  | 61% | 84.8% | 84.4% | 81.8% | 79% |

| Structure (SMILES) | growth [1] | growth [2] | growth [3] | growth [4] | growth [5] | growth [6] | growth [7] | growth [8] | growth [9] |
| --- | --- | --- | --- | --- | --- | --- | --- | --- | --- |
| CCCCN(CCC)CCCCCCCCCCN1CCCc2ccccc21 | 71.5% | 99.5% | 99.4% |  | 48.8% | 62% | 97.3% | 88.8% | 91.7% |
| CCCCCN1CCN(C(CC(=O)c2ccccc2)C(=O)c2ccccc2)CC1 (stereo not given) | 98.8% | 103% | 101% |  | 83.4% | 1.49% (active) | 101% | 102% | 55.1% |
| COC(=O)C(C(=O)OC)C(Br)C(Br)C(Br)c1ccccc1 (stereo not given) | 108% | 96.5% | 113% | 108% |  |  | 96% | 96.3% | 71.2% |
| COc1cc(-c2nc(/C=C3/C(=O)Nc4ccccc43)c3ccccn23)cc(OC)c1OC | 47.7% | 82.5% | 113% | 66.4% |  |  | 77% | 71.9% | 75.1% |
| COC(=O)C1CC(=O)N(C(=O)Nc2ccc(Cl)cc2Cl)C1 (stereo not given) | 98.8% | 94.6% | 108% |  | 83.1% | 80.3% | 96.3% | 92.4% |  |
| CC1=C(C)C[C@]2(C(=O)O[C@H]3CCCC[C@@H]32)[S@](=O)C1 | 97.9% | 109% | 106% |  | 105% | 82.9% | 96.5% | 102% | 108% |
| Br/C(=N\Nc1nn[nH]n1)c1ccccc1 | 98.9% | 90.6% | 96.3% | 105% |  |  |  | 92.2% | 104% |
| O=C(Nc1ccc(-n2cc(-c3ccncc3)c(-c3ccc(Cl)c(O)c3)n2)cc1)c1ccc(Cl)c(Cl)c1 | 45.7% | 107% | 97.1% | 8.3% (active) |  |  | 43.6% | -63.5% (active) | 51.9% |
| CCN(CC)CCNc1ncnc2c1cnn2-c1ccc(Cl)cc1 | 76.5% | 100% | 92.8% | 85% |  |  |  | 106% | 15.9% |
| CNc1ccc(Nc2ccc(S(=O)(=O)O)cc2)c2c1C(=O)c1ccccc1C2=O | 106% | 96.6% | 112% | 108% |  |  | 92% | 103% | 118% |
| C=CC1CN2CCC1CC2C(O)c1ccnc2ccc(OC)cc12 (stereo not given) | 98.3% | 91.9% | 94.4% | 98.5% |  |  | 97.3% | 92% | 106% |
| O=C(Nc1cccc(Cn2c(=O)[nH]c3ccc(Oc4ncccn4)cc3c2=O)c1)c1cccc(F)c1 | 82.2% | 74.1% | 86.4% |  | 60.9% | 60.9% | 70.2% | 65.6% |  |
| COc1cccc(-c2cc(-c3cc4ccccc4oc3=O)nc(N)n2)c1 | 101% | 91.2% | 123% | 102% |  |  | 95% | 101% | 108% |
| CCCCCCCCCCCCOC(=O)/C=C\C(=O)NC(N)=O | 110% | 96.8% | 111% | 93.2% |  |  | 81.6% | 89.9% | 111% |
| CC[n+]1c(C)ccc2cc(C)ccc21 | 96% | 93.6% | 111% | 110% |  |  | 75.3% |  | 101% |
| CCCCCCC(C(=O)OCC)(C(=O)OCC)C1CCCCCC1 | 107% | 99.6% | 96.6% | 106% |  |  | 96% | 115% | 102% |
| O=C(CBr)OCc1ccc([N+](=O)[O-])o1 | 97.2% | 104% | 132% | 91.6% |  |  | 100% |  | 100% |
| N=C(c1ccccc1)N(Cc1ccccc1)Cc1ccccc1 | 92.9% | 104% | 84% | 98.3% |  |  | 90.3% | 86.5% | 88.2% |
